Laboratory results from PubChem BioAssay.
Inconclusive results are not listed. Active and inactive are the calls of the source.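 The calls were made as follows, unless noted: active = inhibition above 54%, about 3 SD of non-fluorescent compounds; inactive = the rest.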

Assays:
[1] = rapamycin-like changes in RPL19A-GFP expression – cell-based, S. cerevisiae, multiplex flow cytometry, primary screen (AID 1862; in the data active = percent of DMSO control GFP below about 86%;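 also: lower values mimic rapamycin by blocking the RPL19A rise seen in DMSO cells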); conditions: S. cerevisiae RPL19A-GFP strain, flow cytometry fluorescence, 3 h; at 10 µM; stronger effect = lower value
[2] = TOR pathway GLN3 branch reporter MEP2-GFP changes – S. cerevisiae, multiplex flow cytometry, primary screen (AID 1867;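 active = GFP response, as percent of the DMSO control, above the screen-wide mean plus 3 SD, about 139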;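 also: median GFP channel fluorescence of barcode-gated MEP2-GFP cells measured by flow cytometry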); conditions: S. cerevisiae MEP2-GFP strain, 3 h, at 10 µM, stronger effect = higher value, 100% means same as DMSO wells
[3] = TOR pathway RTG branch CIT2 reporter changes – S. cerevisiae, GFP fusion, multiplex flow cytometry, primary screen (AID 1870;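 active = percent response above a set limit, the screen-wide mean plus 3 SD, cut at about 130% in these data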;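 also: barcoded CIT2-GFP strain pooled with four other GFP strains with rapamycin as positive control; median GFP fluorescence per well over plate mean of DMSO wells so 100% = DMSO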); conditions: S. cerevisiae CIT2-GFP expression, 3 h, at 10 µM, stronger effect = higher value
[4] = TOR pathway LAP4-GFP level changes – S. cerevisiae, multiplex flow cytometry, primary screen (AID 1873;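 active = GFP signal, as percent of the solvent control, above the screen mean plus 3 SD, about 149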); conditions: S. cerevisiae LAP4-GFP expression, 3 h, at 10 µM, stronger effect = higher value
[5] = yeast AGP1-GFP level changes, GLN3 branch – cell-based, multiplex flow cytometry, S. cerevisiae, primary screen (AID 1887;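 active = GFP signal above the screen-wide mean plus 3 SD, that is over about 124.5% of the solvent control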;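 also: AGP1-GFP fusion strain of S. cerevisiae within a five-strain barcoded multiplex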); conditions: 3 h, at 10 µM, stronger effect = higher value
[6] = reduced mouse 2C T cell binding to pMHC/ICAM-1 vesicles – MLPCN validation set, flow cytometry, LFA-1/ICAM-1 modulator project, pilot screen (AID 2523;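 active = response below a set limit, under 55% cells CD8-positive and vesicle-bound, and CD8 cells' 90th-percentile brightness under 279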;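 as to vesicle binding response: mean PE anti-B7-1 fluorescence of CD8+ cells relative to row control; 100% = QL9-loaded vesicles with DMSO vehicle in the same plate row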); conditions: 2C mouse CD8+ T cells, at 7 µM, stronger effect = lower value; double positive events: measured here: CD8+/vesicle+ event percentage
[7] = biological target: Integrin beta-1 (Homo sapiens) + Integrin alpha-4 (Homo sapiens) (UniProt P13612+P05556); test: alpha4beta1 integrin LIBS antibody binding reduction – U937 cells, HUTS-21 mAb, flow cytometry, validation set, VLA-4 allosteric modulator project, pilot screen (AID 2674;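 active = inhibition above 50%, about 3 SD of the validation set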;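 also: antibody binding induced by the VLA-4 ligand LDV present at three times its Kd; 0% = LDV ligand with antibody and no compound and 100% = antibody without LDV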); conditions: HUTS-21 LIBS mAb binding, at 6.7 µM, stronger effect = higher value, binding induced by LDV ligand
[8] = calorie-restriction mimetic ROS inhibitors, yeast – validation compound set, pilot screen (AID 2706;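 active = superoxide response below 65% of plate, a cut near 3 SD across the whole screen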;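 also: yeast exposed to compound for one week at 30 degrees C before staining; 100% = mean of all compound wells on the same plate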); conditions: S. cerevisiae aging, superoxide DHE fluorescence; at 10 µM; stronger effect = lower value
[9] = biological target: Beta-adrenergic receptor kinase 1 (Homo sapiens) (UniProt P25098); test: GRK2 binders displacing RNA aptamer, biochemical, validation, human GRK2, bead flow cytometry (AID 488806;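 active = aptamer binding inhibition above 30%, about 3 SD of noise from non-fluorescent compounds; inactive = inhibition at or below 30%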); conditions: bead-bound GRK2, FAM-aptamer displacement, at 10 µM, stronger effect = higher value
[10] = biological target: Beta-2 adrenergic receptor (Homo sapiens) (UniProt P07550); test: agonist-induced loss of surface beta2AR – cell-based, FAP fluorogen, flow cytometry, validation set, pilot screen (AID 504459;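 active = percent response above 42, roughly 3 SD of non-fluorescent test compounds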;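 also: agonist-driven loss of surface beta2AR via internalization measured by FAP dye flow cytometry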); conditions: Am2.2-beta2AR cells, at 10 µM, stronger effect = higher value
[11] = biological target: AP-2 complex subunit beta (Homo sapiens) (UniProt P63010); test: beta-arrestin/AP2 interaction blockers – biochemical, validation set, GST-AP2 beads, flow cytometry, pilot screen (AID 504541); conditions: FITC arrestin peptide, at 10 µM, stronger effect = higher value, AP2 beta2 appendage fragment, R879A mutant;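 also: AP2 carries R879A mutation and is captured from E. coli lysate; bead-bound FITC arrestin peptide fluorescence measuring arrestin peptide binding to AP2; 0% = DMSO wells and 100% = excess unlabeled arrestin peptide control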
[12] = cytosolic pH regulators acting via V-ATPase – S. cerevisiae, pHLuorin, HTS validation (AID 504600; in the data active = response above about 15%;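 also: plate controls were DMSO for no effect and reference compound for full effect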); conditions: V-ATPase proton transport, at 10 µM, stronger effect = higher value
[13] = test system: anti-desmoglein-3 scFv antibody binding to human DSG3; test: blockers of pathogenic pemphigus antibody–desmoglein-3 binding – biochemical, validation compound set, bead-based, flow cytometry, pilot screen (AID 588368;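 active = binding below the plate cutoff, the plate median minus 3 SD, with a reading above zero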;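 also: signal is the median channel fluorescence of bead-bound GFP antibody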); conditions: Protein G beads, DSG3-Fc, scFv-GFP binding, at 10 µM, stronger effect = lower value
[14] = Nile Red efflux blockade in pump-expressing yeast – validation compound set, multiplex, phenotypic, pilot screen (AID 588506;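 active = efflux inhibition above 0.42, the validation set average plus 4 SD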;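 also: Nile Red retained in cells so higher fluorescence means more efflux inhibition; 0 = negative control wells and 1 = enniatin B 25 µM full block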); conditions: S. cerevisiae pump-expressing triplex, Nile Red efflux flow cytometry; at 10 µM; stronger effect = higher value; the pumps come from Candida albicans
[15] = biological target: ATP-binding cassette sub-family B member 6 (Homo sapiens) (UniProt Q9NP58); test: blockers of ABCB6-driven porphyrin uptake – K562-ABCB6 cells, flow cytometry, validation set, pilot screen (AID 588550;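 active = inhibition above the screen-wide mean plus 3 SD, about 51%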;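 also: 0% = DMSO wells and 100% = benzethonium chloride 70 µM positive control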); conditions: K562-ABCB6 porphyrin accumulation, 1 h, at 10 µM, stronger effect = higher value
[16] = AML differentiation inducers, ER-HoxA9 marrow cells – cell-based, GFP/MAC1 double positive, flow cytometry, validation set, primary screen (AID 588685;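 active = differentiation response of at least 50%, scaled between solvent and reference control, from cells with both markers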;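 also: compound exposure lasts four days before antibody staining and flow analysis; 0% = DMSO wells and 100% = 5 µM fulvestrant positive control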); conditions: stronger effect = higher value, normalized: vehicle 0, fulvestrant 100

Sequence of Integrin beta-1 (Homo sapiens) + Integrin alpha-4 (Homo sapiens) (P05556 whole entry, looked up): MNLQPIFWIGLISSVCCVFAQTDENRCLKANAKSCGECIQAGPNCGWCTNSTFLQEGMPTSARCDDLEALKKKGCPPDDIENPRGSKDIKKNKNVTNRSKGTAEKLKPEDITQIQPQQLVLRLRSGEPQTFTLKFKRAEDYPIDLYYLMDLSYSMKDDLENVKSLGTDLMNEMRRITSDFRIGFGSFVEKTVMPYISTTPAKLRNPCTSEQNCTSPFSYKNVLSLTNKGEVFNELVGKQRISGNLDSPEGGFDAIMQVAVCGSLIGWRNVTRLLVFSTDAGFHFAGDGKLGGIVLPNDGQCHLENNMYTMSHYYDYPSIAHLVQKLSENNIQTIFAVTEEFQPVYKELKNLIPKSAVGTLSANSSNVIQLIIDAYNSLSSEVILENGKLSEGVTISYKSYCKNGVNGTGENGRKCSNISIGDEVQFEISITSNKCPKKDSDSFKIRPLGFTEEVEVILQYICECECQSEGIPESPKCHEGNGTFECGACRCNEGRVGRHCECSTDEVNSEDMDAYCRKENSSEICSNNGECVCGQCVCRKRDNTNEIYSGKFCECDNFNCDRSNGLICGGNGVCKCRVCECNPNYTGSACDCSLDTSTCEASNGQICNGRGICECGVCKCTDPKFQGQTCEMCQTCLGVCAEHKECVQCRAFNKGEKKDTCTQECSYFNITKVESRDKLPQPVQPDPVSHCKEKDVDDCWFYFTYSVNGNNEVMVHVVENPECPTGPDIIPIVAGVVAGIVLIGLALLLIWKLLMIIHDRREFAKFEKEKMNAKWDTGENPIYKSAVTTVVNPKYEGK
Sequence of Integrin beta-1 (Homo sapiens) + Integrin alpha-4 (Homo sapiens) (P13612 whole entry, looked up): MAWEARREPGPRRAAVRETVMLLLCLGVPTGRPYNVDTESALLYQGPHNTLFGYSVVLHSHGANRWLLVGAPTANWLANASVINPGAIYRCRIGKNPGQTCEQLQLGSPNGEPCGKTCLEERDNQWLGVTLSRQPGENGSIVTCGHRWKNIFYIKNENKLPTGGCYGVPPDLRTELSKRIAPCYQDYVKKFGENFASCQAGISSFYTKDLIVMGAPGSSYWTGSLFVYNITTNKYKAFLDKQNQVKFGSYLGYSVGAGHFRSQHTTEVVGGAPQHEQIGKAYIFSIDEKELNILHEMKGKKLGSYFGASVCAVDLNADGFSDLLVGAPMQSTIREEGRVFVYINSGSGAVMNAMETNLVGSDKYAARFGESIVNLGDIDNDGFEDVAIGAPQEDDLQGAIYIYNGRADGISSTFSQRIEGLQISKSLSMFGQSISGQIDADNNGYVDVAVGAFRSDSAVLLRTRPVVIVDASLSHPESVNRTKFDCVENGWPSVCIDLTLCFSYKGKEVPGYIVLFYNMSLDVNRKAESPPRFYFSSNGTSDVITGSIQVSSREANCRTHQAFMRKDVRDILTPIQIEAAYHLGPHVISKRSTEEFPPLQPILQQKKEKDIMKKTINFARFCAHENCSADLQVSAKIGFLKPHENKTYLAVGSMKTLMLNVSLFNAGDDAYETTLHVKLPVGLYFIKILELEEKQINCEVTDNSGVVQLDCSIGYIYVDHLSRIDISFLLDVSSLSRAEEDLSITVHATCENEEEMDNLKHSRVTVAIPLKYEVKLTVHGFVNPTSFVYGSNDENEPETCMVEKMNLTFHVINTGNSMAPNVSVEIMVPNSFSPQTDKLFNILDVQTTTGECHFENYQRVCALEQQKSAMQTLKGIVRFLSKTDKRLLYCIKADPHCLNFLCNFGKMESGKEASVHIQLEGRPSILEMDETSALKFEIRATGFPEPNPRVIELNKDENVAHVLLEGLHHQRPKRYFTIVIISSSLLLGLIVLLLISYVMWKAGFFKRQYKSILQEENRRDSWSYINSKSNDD
Sequence of AP-2 complex subunit beta (Homo sapiens) (P63010 whole entry, looked up, the tested form may be a part, one chain of several): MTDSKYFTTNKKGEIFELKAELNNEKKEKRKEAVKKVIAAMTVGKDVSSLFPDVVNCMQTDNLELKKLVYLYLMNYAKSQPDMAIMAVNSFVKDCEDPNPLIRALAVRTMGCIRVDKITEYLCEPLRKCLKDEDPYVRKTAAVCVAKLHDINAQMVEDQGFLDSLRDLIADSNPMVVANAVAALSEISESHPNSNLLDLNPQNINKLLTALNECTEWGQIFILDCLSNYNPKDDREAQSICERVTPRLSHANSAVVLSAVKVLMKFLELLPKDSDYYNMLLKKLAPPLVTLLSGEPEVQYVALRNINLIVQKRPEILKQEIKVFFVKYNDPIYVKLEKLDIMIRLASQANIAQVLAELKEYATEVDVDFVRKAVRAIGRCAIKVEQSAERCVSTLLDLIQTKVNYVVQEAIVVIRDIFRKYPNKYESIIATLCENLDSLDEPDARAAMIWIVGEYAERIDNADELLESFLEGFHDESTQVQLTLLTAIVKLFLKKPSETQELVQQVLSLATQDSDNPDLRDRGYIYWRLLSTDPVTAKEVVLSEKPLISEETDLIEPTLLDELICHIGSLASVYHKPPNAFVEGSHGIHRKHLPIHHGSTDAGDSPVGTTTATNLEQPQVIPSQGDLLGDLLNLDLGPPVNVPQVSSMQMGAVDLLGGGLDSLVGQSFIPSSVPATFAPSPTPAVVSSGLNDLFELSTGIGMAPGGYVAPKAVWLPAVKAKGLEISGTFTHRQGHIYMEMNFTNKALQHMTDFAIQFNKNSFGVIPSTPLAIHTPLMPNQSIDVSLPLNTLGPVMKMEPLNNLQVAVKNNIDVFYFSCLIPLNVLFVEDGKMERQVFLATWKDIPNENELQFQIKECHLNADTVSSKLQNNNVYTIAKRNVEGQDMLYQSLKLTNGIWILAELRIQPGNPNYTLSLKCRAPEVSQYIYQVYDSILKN
Sequence of Beta-adrenergic receptor kinase 1 (Homo sapiens) (P25098 whole entry, looked up): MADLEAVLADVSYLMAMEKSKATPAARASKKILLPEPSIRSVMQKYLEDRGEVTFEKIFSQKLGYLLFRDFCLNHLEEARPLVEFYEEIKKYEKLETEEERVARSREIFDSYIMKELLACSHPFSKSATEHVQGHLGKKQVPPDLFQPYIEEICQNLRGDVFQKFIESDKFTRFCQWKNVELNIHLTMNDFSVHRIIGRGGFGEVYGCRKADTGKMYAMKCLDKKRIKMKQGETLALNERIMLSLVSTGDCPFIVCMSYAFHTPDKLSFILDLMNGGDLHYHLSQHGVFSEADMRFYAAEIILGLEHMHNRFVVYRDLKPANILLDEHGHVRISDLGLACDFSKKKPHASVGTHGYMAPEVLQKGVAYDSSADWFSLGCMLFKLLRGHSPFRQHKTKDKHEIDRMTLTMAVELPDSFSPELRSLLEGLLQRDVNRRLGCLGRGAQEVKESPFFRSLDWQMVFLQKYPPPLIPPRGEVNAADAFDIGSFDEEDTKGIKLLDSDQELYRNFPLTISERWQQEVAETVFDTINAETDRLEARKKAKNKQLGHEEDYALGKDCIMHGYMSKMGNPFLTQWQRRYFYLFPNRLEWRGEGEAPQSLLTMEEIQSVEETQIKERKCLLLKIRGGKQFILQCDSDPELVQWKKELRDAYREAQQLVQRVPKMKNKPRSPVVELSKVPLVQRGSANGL
Sequence of ATP-binding cassette sub-family B member 6 (Homo sapiens) (Q9NP58 whole entry, looked up): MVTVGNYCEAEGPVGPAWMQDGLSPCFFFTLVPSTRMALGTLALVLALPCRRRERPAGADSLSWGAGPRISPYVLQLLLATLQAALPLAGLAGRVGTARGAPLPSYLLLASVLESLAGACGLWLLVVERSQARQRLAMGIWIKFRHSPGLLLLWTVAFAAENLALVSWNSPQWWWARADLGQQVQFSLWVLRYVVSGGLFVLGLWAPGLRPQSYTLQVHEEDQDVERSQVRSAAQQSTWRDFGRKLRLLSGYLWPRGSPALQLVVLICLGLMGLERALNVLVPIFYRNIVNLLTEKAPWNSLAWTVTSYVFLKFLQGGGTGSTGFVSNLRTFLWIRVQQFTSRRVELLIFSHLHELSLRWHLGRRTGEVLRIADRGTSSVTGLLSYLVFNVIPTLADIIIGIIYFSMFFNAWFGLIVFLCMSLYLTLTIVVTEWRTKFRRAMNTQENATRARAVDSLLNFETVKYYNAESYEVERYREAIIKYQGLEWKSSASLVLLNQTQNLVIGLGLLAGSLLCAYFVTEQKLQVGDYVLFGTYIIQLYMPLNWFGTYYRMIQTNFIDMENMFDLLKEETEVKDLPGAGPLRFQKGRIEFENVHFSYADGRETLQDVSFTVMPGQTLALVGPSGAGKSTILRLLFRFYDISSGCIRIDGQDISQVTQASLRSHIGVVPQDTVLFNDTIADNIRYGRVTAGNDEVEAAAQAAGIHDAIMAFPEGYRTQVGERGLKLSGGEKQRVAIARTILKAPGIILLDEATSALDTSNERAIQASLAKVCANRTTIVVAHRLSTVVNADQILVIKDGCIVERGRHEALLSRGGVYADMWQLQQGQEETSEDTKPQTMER
Sequence of Beta-2 adrenergic receptor (Homo sapiens) (P07550 whole entry, looked up, the tested form may be a part): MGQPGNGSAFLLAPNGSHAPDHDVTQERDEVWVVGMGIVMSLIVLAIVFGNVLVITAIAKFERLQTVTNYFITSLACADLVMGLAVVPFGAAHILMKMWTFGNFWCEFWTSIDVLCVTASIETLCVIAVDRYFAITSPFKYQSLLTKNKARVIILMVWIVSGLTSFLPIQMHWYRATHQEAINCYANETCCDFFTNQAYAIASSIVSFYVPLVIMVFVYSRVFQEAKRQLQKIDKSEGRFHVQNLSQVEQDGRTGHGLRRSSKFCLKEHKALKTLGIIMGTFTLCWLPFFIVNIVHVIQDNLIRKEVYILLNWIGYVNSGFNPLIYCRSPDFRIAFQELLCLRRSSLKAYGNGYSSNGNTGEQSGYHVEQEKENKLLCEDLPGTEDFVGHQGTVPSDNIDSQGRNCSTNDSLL

Row | Structure (SMILES) | percent of DMSO control GFP [1] | GFP response vs DMSO [2] | percent response of DMSO control [3] | GFP response vs DMSO [4] | GFP response, % of DMSO [5] | double positive events [6] | vesicle binding response [6] | inhibition [7] | superoxide response (% of plate) [8] | aptamer binding inhibition [9] | response [10] | inhibition [11] | response [12] | binding (% of control) [13] | efflux inhibition (fraction of control) [14] | inhibition [15] | differentiation response [16]
1 | Cn1c(=O)[nH]c(=O)c2c1nc(NCc1ccco1)n2CCCc1ccccc1 | 101% (inactive) | 101% (inactive) | 100% (inactive) | 90.1% (inactive) | 105% (inactive) | 62.6% | 36.6% (inactive) | -2.53% (inactive) | 103% (inactive) | 5% (inactive) | -5.62% (inactive) | 9.94% (inactive) | 0.19% (inactive) | 97.2% (inactive) | -0.07 (inactive) | -1% (inactive) | -3.67% (inactive)
2 | Cc1oc2cc(O)cc(O)c2c(=O)c1-c1ccc2c(c1)OCCCO2 | 95.6% (inactive) | 103% (inactive) | 88.2% (inactive) | 128% (inactive) | 91.7% (inactive) | 60.8% | 195% (inactive) | 14.6% (inactive) | 100% (inactive) | 3% (inactive) | 5% (inactive) | 21% (inactive) | 0.59% (inactive) | 101% (inactive) | 0.01 (inactive) | 8% (inactive) | 12% (inactive)
3 | Cc1cn([C@H]2C=C[C@@H](CO)O2)c(=O)[nH]c1=O | 101% (inactive) | 104% (inactive) | 94.2% (inactive) | 92% (inactive) | 93.5% (inactive) | 65.8% | 705% (inactive) | 16.1% (inactive) | 94.6% (inactive) | 3% (inactive) | -6.71% (inactive) | -12% (inactive) | 3.71% (inactive) | 101% (inactive) | 0.02 (inactive) | 3% (inactive) | 1.22% (inactive)
4 | CC1(C)CC(NC(=O)C23CCC(C)(C(=O)C2=O)C3(C)C)CC(C)(C)N1 (stereo not drawn) | 99% (inactive) | 112% (inactive) | 88.2% (inactive) | 116% (inactive) | 99.2% (inactive) | 65.1% | 166% (inactive) | 10.5% (inactive) | 96.1% (inactive) | 3% (inactive) | -4.74% (inactive) | -0.24% (inactive) | 6.45% (inactive) | 99.7% (inactive) | 0.19 (inactive) | 13% (inactive) | 12% (inactive)
5 | Cc1ccc(S(=O)(=O)N[C@@H](Cc2ccccc2)C(=O)CCl)cc1 | 99.2% (inactive) | 91.8% (inactive) | 92.5% (inactive) | 108% (inactive) | 107% (inactive) | 59.9% | 101% (inactive) | 48.3% (inactive) | 100% (inactive) | 8% (inactive) | 11.3% (inactive) | -2.91% (inactive) | -3.47% (inactive) | 99% (inactive) | 0.04 (inactive) | 9% (inactive) | -4% (inactive)
6 | CC1(C)C(C=C(Cl)Cl)C1C(=O)N1CCN(Cc2ccccc2)CC1 (stereo not drawn) | 103% (inactive) | 99.3% (inactive) | 104% (inactive) | 89.4% (inactive) | 103% (inactive) | 66.3% | 329% (inactive) | -6.68% (inactive) | 102% (inactive) | 3% (inactive) | -1.88% (inactive) | 5.16% (inactive) | -5.4% (inactive) | 93.5% (inactive) | -0.01 (inactive) | 13% (inactive) | -9.53% (inactive)
7 | CC(=O)N/C(=C/c1ccc2c(c1)OCO2)C(=O)NCCO | 98.2% (inactive) | 106% (inactive) | 93.9% (inactive) | 111% (inactive) | 106% (inactive) | 61.5% | 3870% (inactive) | -5.89% (inactive) | 106% (inactive) | 0% (inactive) | 2.49% (inactive) | -4.62% (inactive) | 1.75% (inactive) | 97.4% (inactive) | -0.42 (inactive) | 2% (inactive) | -5.6% (inactive)
8 | CCOCC(=O)Nc1nc2ccccc2s1 | 92.4% (inactive) | 125% (inactive) | 101% (inactive) | 80.9% (inactive) | 94.2% (inactive) | 65.7% | 149% (inactive) | 2.58% (inactive) | 95.4% (inactive) | 6% (inactive) | -8.15% (inactive) | -1.47% (inactive) | 3.42% (inactive) | 105% (inactive) | 0.23 (inactive) | 12% (inactive) | -0.82% (inactive)
9 | Cc1ccc(C(=O)NCCNC(=O)c2ccccc2)cc1 | 92.8% (inactive) | 96.6% (inactive) | 88% (inactive) | 98.3% (inactive) | 103% (inactive) | 69.2% | 179% (inactive) | 13.4% (inactive) | 102% (inactive) | 0% (inactive) | -20.1% (inactive) | -2.62% (inactive) | -1.2% (inactive) | 103% (inactive) | -0.04 (inactive) | 4% (inactive) | -18.8% (inactive)
